Source: PubChem
Sampled rows, rich in hits. Any-hit rate of the full collection: about 2.2%.
HSP90 refold inh – inhibitors of HSP90 luciferase refolding in rabbit reticulocyte lysate | luciferase refolding luminescence, 3 h | inhibition, % at 5.6 µM | hit rate 0.91% among 290,000 | AID 1789;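 active = inhibition above the screen-wide mean plus 3 SD, computed separately per campaign, cut at about 16% in these data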;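 note: 0% = DMSO wells and 100% = 60 µM geldanamycin wells; inhibitors lower the luminescence because luciferase stays unfolded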
TROY signal inh – inhibitors of TROY-dependent NF-kB signaling | Q293 LMP1-TROYcd NF-kB luciferase reporter, 4 h | inhibition, % at 10 µM | hit rate 0.98% among 360,000 | AID 1347056;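 active = compounds whose plate-normalised and pattern-corrected inhibition of the luciferase reporter signal at the single screening dose is 50% or more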
LGR2 inh – Drosophila LGR2 receptor signaling inhibition; HEK293 LGR2, CRE-luciferase, bursicon-stimulated, 4 h; hit rate 0.35% among 380,000; inhibition, % at 9.99 µM;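 active = drop in luminescence signal, shown as inhibition above about 50% in the replicate tests, limit read from the data, passing the limit was not always enough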;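 note: agonist challenge used bursicon conditioned medium at about half maximal strength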
TWEAK-Fn14 inh – inhibitors of TWEAK-Fn14 interaction signaling | TWEAK-stimulated Fn14 reporter cells, luciferase luminescence, 8 h | inhibition, % at 10 µM | hit rate 2% among 360,000 | AID 1159606; in the data active = inhibition above about 50%
* = called active by the depositor.

C/C=C/c1ccc2c(c1)O[C@H](CN(C)C(=O)C1CCCCC1)[C@@H](C)CN([C@H](C)CO)S2(=O)=O was read as LGR2 inh -1.
`N#CC(C#N)=C(Nc1ccc(F)cc1)SCc1cccc(F)c1` gave HSP90 refold inh 3, TROY signal inh 53*, LGR2 inh 53* and TWEAK-Fn14 inh 49.
`C/C(=N\NC(=O)c1ccc(O)cc1)c1ccc(N2CCOCC2)cc1` gave HSP90 refold inh 0, TROY signal inh -17, LGR2 inh 12 and TWEAK-Fn14 inh -39.
For COC(=O)C[C@@H]1CC[C@@H]2[C@H](COC[C@@H](O)CN2S(=O)(=O)c2ccccc2C)O1 the results were LGR2 inh 16.
Screening Cn1c(/C=C/c2ccccc2)nc2ccccc21 returned HSP90 refold inh 14, TROY signal inh 31, LGR2 inh 80* and TWEAK-Fn14 inh 83*.
Screening COc1ccc2nc(Nc3nc(CSc4nc5ccccc5[nH]4)cc(=O)[nH]3)nc(C)c2c1 returned HSP90 refold inh 3, TROY signal inh 58*, LGR2 inh 87* and TWEAK-Fn14 inh 91*.
For O=C(N[C@H]1CC[C@@H](CC(=O)N2CCCCC2)O[C@H]1CO)c1cccc(F)c1 the results were LGR2 inh 1.
Screening CCCc1cc(C(=O)Nc2sc(C)c(CC)c2C#N)no1 returned HSP90 refold inh -6, TROY signal inh -26, LGR2 inh -5 and TWEAK-Fn14 inh -24.
`COc1ccc(/C=C/c2noc(-c3ccccc3O)n2)cc1` gave HSP90 refold inh -6, TROY signal inh 38, LGR2 inh 30 and TWEAK-Fn14 inh 56*.
For O=C(C[C@@H]1C=C[C@@H](NC(=O)c2ccccc2)[C@@H](CO)O1)NCCc1ccncc1 the results were LGR2 inh -17.
C[C@H]1CN([C@@H](C)CO)C(=O)c2cc(NS(=O)(=O)c3cccs3)ccc2O[C@H]1CN(C)C(=O)Nc1cccc2ccccc12 was read as LGR2 inh 1.
For O=C1C(c2ccnc3ccccc23)=C(O)c2ccccc21 the results were HSP90 refold inh 10, TROY signal inh 59* and TWEAK-Fn14 inh 94*.
Screening N#CNC(=Nc1cccc(F)c1)SCc1ccccc1F returned HSP90 refold inh -3, TROY signal inh 59*, LGR2 inh 1 and TWEAK-Fn14 inh 0.
Oc1cc(-c2ccncc2)cc2cccnc12 was read as TROY signal inh 5, LGR2 inh 36 and TWEAK-Fn14 inh 60*.
`CNC(=O)c1ccsc1NC(=O)c1ccc(S(=O)(=O)N2CCCc3ccccc32)cc1` gave HSP90 refold inh 1, TROY signal inh 48, LGR2 inh 10 and TWEAK-Fn14 inh 76*.
For COC(=O)c1nn(-c2ccc3c(c2)OCO3)cc1O the results were HSP90 refold inh 9, TROY signal inh -22 and TWEAK-Fn14 inh 29.
O=C(C[C@@H]1CC[C@H](NC(=O)C2CC2)[C@H](CO)O1)NCc1ccncc1 was read as LGR2 inh -4.
For Cc1ccc(C(=O)NC(=S)Nc2ccc(-c3ccc(CO)o3)cc2)cc1 the results were HSP90 refold inh 4, TROY signal inh -70, LGR2 inh -14 and TWEAK-Fn14 inh -5.
Cc1ccc([N+](=O)[O-])cc1N(CC(=O)Nc1ccc(S(=O)(=O)Nc2cccc(C(F)(F)F)c2)cc1)S(C)(=O)=O was read as HSP90 refold inh 2, TROY signal inh 70*, LGR2 inh 11 and TWEAK-Fn14 inh 85*.
Screening CC(C)n1cc(CN2CCCC(CO)(Cc3cccc(Cl)c3)C2)cn1 (stereo not given) returned HSP90 refold inh 0, TROY signal inh 51*, LGR2 inh -5 and TWEAK-Fn14 inh 12.
`COc1cccc(S(=O)(=O)NCc2ccc(C(=O)Nc3cccc(Cl)c3)cc2)c1` gave HSP90 refold inh 6, TROY signal inh 48 and TWEAK-Fn14 inh 60*.
COc1cccc(CNc2ccc(C)c(Cl)c2)c1 was read as HSP90 refold inh 0, TROY signal inh -32, LGR2 inh -27 and TWEAK-Fn14 inh -10.
`O=Nc1ccc(NO)c2ccccc12` gave TROY signal inh 36, LGR2 inh -18 and TWEAK-Fn14 inh 71*.
`O=C(COc1ccc(Br)cc1Br)NC(=S)N1CCCc2ccccc21` gave HSP90 refold inh 2, TROY signal inh 43 and TWEAK-Fn14 inh 64*.
For C[C@H]1CN([C@@H](C)CO)S(=O)(=O)c2ccc(-c3ccc(C(=O)N(C)C)cc3)cc2O[C@@H]1CN(C)C(=O)C1CCC1 the results were LGR2 inh -13.
For C[C@H]1CN([C@@H](C)CO)S(=O)(=O)c2ccc(C3=CCCC3)cc2O[C@H]1CN(C)C(=O)c1cnccn1 the results were LGR2 inh -25.
`O=C(COc1ccc(C(=O)c2ccc(F)cc2)cc1)Nc1cccc(S(=O)(=O)N2CCOCC2)c1` gave TROY signal inh 54*, LGR2 inh 11 and TWEAK-Fn14 inh 57*.
Screening O=C(OC1CCOC1=O)c1ccccc1C(=O)c1ccc(Cl)c([N+](=O)[O-])c1 (stereo not given) returned TROY signal inh 23 and TWEAK-Fn14 inh 66*.
Screening CN(C)CCCNC(=O)[C@H]1[C@H](CO)[C@H]2Cn3c(ccc(-c4cccc(F)c4)c3=O)[C@@H]1N2 returned LGR2 inh -5.
Screening O=S(=O)(Nc1ccc(C(O)(C(F)(F)F)C(F)(F)F)cc1)c1ccc(Cl)c2nonc12 returned TROY signal inh 10 and TWEAK-Fn14 inh 76*.
Screening Cc1ccsc1C(=O)OC1CCOC1=O (stereo not given) returned HSP90 refold inh 2, TROY signal inh -8 and TWEAK-Fn14 inh -7.
CC1(C)CC(NC(=O)c2ccc(Cl)cc2)CC(C)(C)N1 was read as HSP90 refold inh 0, TROY signal inh 6, LGR2 inh 3 and TWEAK-Fn14 inh 74*.
Cn1c(C(=O)OCC(=O)NCCc2ccccc2)cc2sccc21 was read as HSP90 refold inh -2, TROY signal inh -4, LGR2 inh 3 and TWEAK-Fn14 inh 53*.
For COC(=O)c1ccc(-c2ccc(C(c3c(C)[nH][nH]c3=O)c3c(C)[nH][nH]c3=O)o2)cc1 the results were HSP90 refold inh 15, TROY signal inh 13, LGR2 inh -3 and TWEAK-Fn14 inh 56*.
Screening COC(=O)c1cc(NC(=O)Nc2ccccc2)ccc1Cl returned HSP90 refold inh -1, TROY signal inh -44, LGR2 inh -28 and TWEAK-Fn14 inh 0.
`COc1ccc(F)cc1-c1cc(C(=O)NCc2cc(C(F)(F)F)cc(C(F)(F)F)c2)[nH]n1` gave TROY signal inh 29, LGR2 inh 22 and TWEAK-Fn14 inh 8.
`CCc1nc(Nc2ccc3c(c2)OCCO3)c2oc3ccccc3c2n1` gave HSP90 refold inh 0, TROY signal inh 46 and TWEAK-Fn14 inh 79*.
For O=C(Nc1cccc(-c2nnc(-c3ccccc3)o2)c1)c1ccc(Br)o1 the results were HSP90 refold inh 6, TROY signal inh 58*, LGR2 inh -2 and TWEAK-Fn14 inh 40.
Nc1c(C(=O)NCc2ccco2)c2nc3ccccc3nc2n1CCc1ccccc1F was read as HSP90 refold inh 13, TROY signal inh 54* and TWEAK-Fn14 inh 44.
